Source: PubChem
KKLEB tox: cytotoxicity in KKLEB CF airway cells, primary screen, cytotoxicity control for CF NF-kB inhibitor project, cell-based, uHTS, fluorescence assay plates. activity change (cytotoxicity), % at 5 µM. KKLEB CF airway cells viability, ATPlite luminescence, overnight; stronger effect = lower value; cells stimulated with P. aeruginosa culture filtrate. actives 0.36% (n = 360,000);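 active = corrected activity change at or below -50% at 5 µM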
TROY signal inh: inhibitors of TROY-driven NF-kB signaling, primary screen, Q293 LMP1-TROYcd cells, NF-kB luciferase, uHTS | Q293 LMP1-TROYcd NF-kB luciferase reporter, 4 h | inhibition, % at 10 µM | actives 0.98% (n = 360,000);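 active = compounds whose plate-normalised and pattern-corrected inhibition of the luciferase reporter signal at the single screening dose is 50% or more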
HIF-2a block: HIF-2a reporter inhibitors, primary screen, luminescence, 786-0 RCC cells. 786-0 RCC cells HIF-2a reporter, luciferase luminescence, overnight. inhibition, % at 18.8 µM. actives 0.72% (n = 360,000);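 active = inhibition of the luminescence signal of 40% or more relative to plate controls, in a single-dose primary screen at 18.75 µM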
CF NFkB block: inhibitors of PAF-induced NF-kB signaling, primary screen, cell-based, GFP fluorescence, uHTS. KKLEB NF-kB-GFP reporter, GFP fluorescence overnight. inhibition, % at 5 µM. actives 0.86% (n = 360,000). AID 588850, 2011;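 active = at least 50% inhibition at 5 µM, scaled per plate between neutral and stimulator controls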;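 note: PAF is a Pseudomonas aeruginosa culture filtrate used as stimulus; plate controls were PAF-stimulated DMSO wells for no effect and unstimulated DMSO wells for full effect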
TWEAK-Fn14 inh: inhibitors of TWEAK-Fn14 signaling, primary screen, luciferase reporter cells, uHTS; TWEAK-stimulated Fn14 reporter cells, luciferase luminescence, 8 h; inhibition, % at 10 µM; actives 2% (n = 360,000); AID 1159606, 2016; in the data active = inhibition above about 50%
Peg3 promoter: Peg3 promoter-driven luciferase inhibitors, primary screen, cell-based, HeLa, luciferase luminescence; inhibition, % at 20 µM; actives 1.7% (n = 360,000); HeLa PEG-Prom luciferase reporter, overnight;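 active = inhibition of at least 50% at 20 µM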
Starred values were filed as active, the others as inactive. A selection: hits, their analogues and other compounds. The true share with any hit is near 4%.

SMILES | KKLEB tox | TROY signal inh | HIF-2a block | CF NFkB block | TWEAK-Fn14 inh | Peg3 promoter
CCOC(=O)c1cc(-c2ccccc2)sc1NC(=O)C(C)(C)C | 16 | -1 | 8 | -12 | 96* | 16
CCOc1ccc(N2C(=O)CC(Sc3nc4ccc(OCC)cc4s3)C2=O)cc1 (configuration not stated) | -16 | 7 | -106 | -10 | -34 | -10
CCCCn1c(SCC(=O)N2CCOCC2)nc2ccccc2c1=O | 8 | 0 | 15 | 1 | 10 | 10
NC(=O)C1CCN(C2=C(NS(=O)(=O)c3ccccc3)C(=O)c3ccccc3C2=O)CC1 | 6 | -12 | 4 | 0 | -14 | 7
COc1cc(C(C)=O)ccc1OCC(=O)N1CCC(Cc2ccccc2)CC1 | -7 | 0 | 19 | -4 | -16 | 9
COc1ccc(C2=NC(C)(C)Cc3cc(OC)c(OC)cc32)cc1OC | 13 | -6 | 15 | 8 | -3 | -14
COc1ccc(C(=O)Nc2cccc(-c3nnc(-c4ccco4)o3)c2)cc1 | 10 | 23 | -99 | -12 | 57* | 43
O=C1c2ccc(Oc3ccc([N+](=O)[O-])cc3)cc2C(=O)N1CCO | 6 | -8 | 21 | 6 | 3 | 10
N#Cc1c([N+](=O)[O-])cc([N+](=O)[O-])cc1S(=O)(=O)Cc1ccccc1 | -62* | 52* | 94* | 82* | 43 | 98*
CC(=O)Nc1ccc2c(c1Br)Cc1ccccc1-2 | -13 | -57 | -286 | 0 | 9 | -269
CCOc1ccc(CCNC(=O)Cn2c(=O)c3cccn3c3cccnc32)cc1 | -12 | -4 | 2 | 5 | -26 | 3
COc1ccc(NC(=O)c2ccc(Cl)nc2)cc1S(=O)(=O)N1CCOCC1 | -1 | 5 | 9 | 3 | 14 | 5
CCOc1ccc(C(=O)SC2=NCCS2)cc1 | 7 | 36 | -5 | 9 | 63* | 13
Cc1ccccc1OCC(=O)NCCN1CCCC1 | 7 | -18 | 7 | 1 | 7 | 6
CCOc1cc(C(=O)CSc2nnc(CNc3ccc(Cl)cc3)o2)ccc1NC(=O)CC | 2 | 7 | 3 | 5 | -48 | 66*
Cc1cccc(C2c3[nH]c4ccccc4c3CCN2Cc2cnn(-c3ccc(F)cc3)c2)n1 (configuration not stated) | -4 | -22 | 2 | 0 | -32 | 14
COC(=O)[C@@H]1C[C@]2(OC(=O)c3ccccc3)C=CC(=O)C[C@@H]2N1C(=O)OCc1ccccc1 | -23 | 24 | 91* | 50* | 51* | 72*
Cc1cccc(NC2(C(=O)O)CCCC2)c1 | -4 | -26 | -5 | 2 | 0 | 0
CC(C)n1cc(CN2CCC(Oc3ccc(C(=O)N4CCCCC4)cc3)CC2)cn1 | -11 | 9 | 12 | 31 | -5 | 16
O=C(Nc1ccc(OC(F)(F)F)cc1)Nc1cccc([N+](=O)[O-])c1 | -65* | 24 | -166 | 66* | 56* | 55*
Cc1ccc(-c2onc(C)c2C)cc1S(=O)(=O)N1CCOc2ccccc21 | -6 | 44 | 14 | -4 | 64* | 52*
COc1ccccc1NC(=O)C(=O)N1CCCC1 | 8 | -13 | -70 | 4 | -5 | -57
CC(=O)Oc1ccc(/C=C2/Oc3ccccc3C2=O)cc1 | 2 | -67 | -8 | -15 | -12 | -90
COc1cccc2sc(Nc3nc4ccc(NC(C)=O)cc4s3)nc12 | -5 | -40 | -190 | -23 | 51* | -73
CCc1ccc(Nc2n[n+](-c3ccccc3)c(-c3ccc(OCc4ccccc4)cc3)s2)cc1 | 1 | 36 | -13 | 12 | 83* | 7
SMILES | KKLEB tox | TROY signal inh | HIF-2a block | CF NFkB block | TWEAK-Fn14 inh | Peg3 promoter
CC(C)(C)n1ncc2c(=O)n(CC(=O)NCc3ccccc3)cnc21 | -9 | 45 | -72 | -3 | 84* | -41
O=C(NNc1c2ccccc2nc2ccccc12)c1ccccc1O | -4 | 54* | -84 | -142 | 21 | 3
Cc1ccc(-c2csc3nc(SCC(N)=O)n(Cc4ccccc4)c(=O)c23)cc1 | -6 | 10 | 7 | -8 | 13 | 53*
CCN(CC)c1nc(Oc2ccc(C(=O)NN)cc2)nc(Oc2ccc(C(=O)NN)cc2)n1 | -3 | 53* | 5 | -12 | -25 | -3
CCc1ccc(-c2cc(C)no2)cc1S(=O)(=O)N1CC(=O)Nc2ccccc21 | -2 | -21 | 1 | 3 | -12 | -1
Cc1cccc(OCC(O)Cn2c(=N)n(CCN3CCCCC3)c3ccccc32)c1 (configuration not stated) | -14 | -15 | 25 | 14 | -43 | 95*
Cc1ccc(NC(=O)c2sc3ccccc3c2Cl)nc1 | -48 | 52* | -122 | 8 | 75* | -89
Cc1ccc(N2CC(C(=O)Nc3ccc4c(c3)OCCO4)CC2=O)cc1 (configuration not stated) | -2 | 50 | 33 | -5 | 59* | 10
CNc1nc(N/N=C/c2cc3c(cc2[N+](=O)[O-])OCO3)nc(Nc2ccccc2)n1 | -4 | 29 | -28 | 2 | 18 | 86*
Cc1ccc(NC(=O)COc2ccccc2[N+](=O)[O-])nc1 | 7 | 43 | -131 | 0 | 58* | -62
CCOC(=O)c1ccc(NC(=O)c2ccccc2)cc1 | 4 | -56 | -297 | -4 | -24 | -288
CCN(CC(=O)Nc1ccc(NC(C)=O)cc1)C(=O)c1ccc(COc2ccc(C(C)(C)C)cc2)cc1 | 0 | 33 | -9 | 14 | 53* | -96
O=C(OCC(=O)N1CCN(C(=O)c2ccco2)CC1)c1cc(-c2ccc(F)cc2)nc2ccccc12 | 2 | 2 | -15 | -17 | 52* | 1
Nc1c(S(=O)(=O)c2cccs2)c2nc3ccccc3nc2n1Cc1cccs1 | -15 | 70* | 36 | 22 | 25 | 9
CCn1c(=N)n(CC(=O)c2ccc(Cl)c(Cl)c2)c2ccccc21 | 14 | -25 | -136 | 8 | -4 | 99*
CC1CCCN(c2sc(S(C)(=O)=O)nc2S(=O)(=O)c2ccc(Cl)cc2)C1 (configuration not stated) | -17 | 19 | 16 | 39 | 51* | 18
